Test results: PubChem BioAssay (EPA / NIEHS)
Several values for one entry are separate records, joined by “and”; a condition that tells them apart may be missing. Equal values may be shown once. Records with an inconclusive call do not appear. Some compounds were tested as several samples or in several runs, with calls that do not always agree. Activity calls are given as the source filed them. The calls were made as follows: active = hit-call score of the fitted dose curve at least 0.9, where 1 is the maximum; inactive = score below 0.9.

Key:
[1] = molecular target: Nuclear respiratory factor 1 (Homo sapiens) (UniProt Q16656); assay: ATG_NRF1_CIS: Attagene CIS-FACTORIAL HepG2 Assay for human Nuclear Respiratory Factor 1 (NRF1) Orphan Gene (AID 2282987); settings: HepG2 NRF1 cis-element reporter, Attagene multiplex; actives raise or lower the signal
Outline: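 HepG2 cells transiently transfected with multiple cis-regulated reporter units, exposed 24 h. Reporter mRNAs measured by RT-PCR, fluorescent labelling, HpaI digestion and capillary electrophoresis; bidirectional fitting against DMSO.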

[2] = ATG_NFI_CIS: Attagene CIS-FACTORIAL HepG2 Assay for human Nuclear Factor I (NFI) (AID 2282989); settings: HepG2 cis-regulatory reporter, NFI response element transcription; actives raise or lower the signal
Outline: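 HepG2 cells transiently transfected with cis-element-driven multiplexed reporter transcription units, dosed for 24 h. Reporter mRNA quantified by RT-PCR, fluorescent labelling, HpaI digestion and capillary electrophoresis; bidirectional fit versus DMSO baseline.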

[3] = molecular target: Myc proto-oncogene protein (Homo sapiens) (UniProt P01106); assay: ATG_Myc_CIS: Attagene CIS-FACTORIAL HepG2 Assay for human Myelocytomatosis (Myc) Proto-Oncogene Transcription Factor (AID 2282990); settings: HepG2, Attagene cis-reporter transcription factor activity; actives raise or lower the signal
Outline: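 DMSO-normalised, bidirectionally fitted reporter mRNA signal. HepG2 cells transfected with cis reporter constructs, treated 24 h; transcripts detected by RT-PCR, 6-FAM primer extension and CE.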

[4] = ATG_NF_kB_CIS: Attagene CIS-FACTORIAL HepG2 Assay for human Nuclear Factor Kappa B (NF-kB) (AID 2282991); settings: HepG2 Attagene cis-factorial NF-kB reporter mRNA; actives raise or lower the signal
Outline: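 HepG2 cells transfected with cis-promoter-driven reporter units, so endogenous transcription factor activity is measured. Reporter mRNA quantified 24 h after dosing by RT-PCR and capillary electrophoresis, with bidirectional fitting against DMSO.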

[5] = ATG_NRF2_ARE_CIS: Attagene CIS-FACTORIAL HepG2 Assay for human Nuclear Factor Erythroid 2 Related Factor 2 (NFR2) response to Antioxidant Response Elements (ARE) (AID 2282992); settings: HepG2 Attagene ARE/NRF2 reporter, transcription factor activity; actives raise or lower the signal
Outline: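 Endogenous transcription factor activity read out as reporter transcript levels (RT-PCR plus capillary electrophoresis, fluorescence) in transiently transfected HepG2 cells. Measured at 24 h after dosing; gain or loss of signal fitted versus DMSO.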

[6] = ATG_Oct_MLP_CIS: Attagene CIS-FACTORIAL HepG2 Assay for human Octamer-Binding Transcription Factor (Oct) (AID 2282993); settings: HepG2 Attagene cis-factorial Oct reporter, mRNA; actives raise or lower the signal
Outline: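 HepG2 cells transiently transfected with cis-promoter-driven multiplexed reporter transcription units, dosed for 24 h. Reporter mRNA quantified by RT-PCR, fluorescent labelling, HpaI digestion and capillary electrophoresis; bidirectional fits versus DMSO baseline.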

[7] = molecular target: Cellular tumor antigen p53 (Homo sapiens) (UniProt P04637); assay: ATG_p53_CIS: Attagene CIS-FACTORIAL HepG2 Assay for human p53 Transcription Factor (AID 2282994); settings: HepG2 p53 cis-element reporter, Attagene mRNA; actives raise or lower the signal
Outline: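 Endogenous p53 activity read in transiently transfected HepG2 from a cis-element-driven reporter transcript after 24 h exposure. RNA reverse-transcribed, PCR-amplified, fluorescently labelled and sized by capillary electrophoresis; gain or loss fitted against DMSO baseline.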

[8] = BSK_3C_TissueFactor: BioMAP Diversity Plus: 3C Assay for Tissue Factor Biomarker Activity (AID 2282997); settings: BioMAP 3C HUVEC, tissue factor biomarker readout; actives raise or lower the signal
Outline: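 Cells used were primary human umbilical vein endothelial cells. They were dosed with chemical, and after 24 h Tissue Factor was quantified by ELISA. Curves were fitted bidirectionally with DMSO as baseline.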

[9] = BSK_3C_uPAR: BioMAP Diversity Plus: 3C Assay for Urokinase-type plasminogen activator receptor (uPAR) Biomarker Activity (AID 2282998); settings: BioMAP 3C HUVEC, uPAR biomarker ELISA; actives raise or lower the signal
Outline: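 Human umbilical vein endothelial primary cells were exposed to test chemical for 24 h. Cell-surface uPAR was then quantified by ELISA, and responses were fitted bidirectionally against DMSO as negative control and baseline.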

[10] = ATG_M_61_TRANS: Attagene TRANS-FACTORIAL HepG2 Assay for M61 Transcription Factor (Internal Marker) (AID 2282988); settings: HepG2 Attagene TRANS M61 internal marker reporter
Protocol: ATG_TRANS is a cell-based, multiplexed-readout assay that uses HepG2, a human liver cell line, with measurements taken at 24 hours after chemical dosing in a 24-well plate.ATG_M_61_TRANS is one of 30 assay component(s) measured or calculated from the ATG_TRANS assay. It is designed to make measurements of mRNA induction, a form of inducible reporter, as detected with fluorescence intensity signals by Reverse transcription polymerase chain reaction (RT-PCR) and Capillary electrophoresis technology.Data from the assay component ATG_M_61_TRANS was analyzed into 1 assay endpoint. This assay endpoint, ATG_M_61_TRANS, was analyzed in the positive analysis fitting direction relative to DMSO as the negative control and baseline of activity. […] Furthermore, this assay endpoint can be referred to as a secondary readout, because this assay has produced multiple assay endpoints where this one serves a background control function. […]
Human liver HepG2 cells are transiently transfected with multiple reporter transcription units (MRTUs) in 6-well plates using FuGene 6 reagent (Roche; 3 ml FuGene/1 mg DNA). […] A major difference between the CIS and TRANS system is that in CIS activities of endogenous TFs are measured, whereas the TRANS assay evaluates changes in activities of exogenous, chimeric NR-Gal4 proteins. […]

Nuclear respiratory factor 1 (Homo sapiens), sequence (Q16656 whole entry, looked up): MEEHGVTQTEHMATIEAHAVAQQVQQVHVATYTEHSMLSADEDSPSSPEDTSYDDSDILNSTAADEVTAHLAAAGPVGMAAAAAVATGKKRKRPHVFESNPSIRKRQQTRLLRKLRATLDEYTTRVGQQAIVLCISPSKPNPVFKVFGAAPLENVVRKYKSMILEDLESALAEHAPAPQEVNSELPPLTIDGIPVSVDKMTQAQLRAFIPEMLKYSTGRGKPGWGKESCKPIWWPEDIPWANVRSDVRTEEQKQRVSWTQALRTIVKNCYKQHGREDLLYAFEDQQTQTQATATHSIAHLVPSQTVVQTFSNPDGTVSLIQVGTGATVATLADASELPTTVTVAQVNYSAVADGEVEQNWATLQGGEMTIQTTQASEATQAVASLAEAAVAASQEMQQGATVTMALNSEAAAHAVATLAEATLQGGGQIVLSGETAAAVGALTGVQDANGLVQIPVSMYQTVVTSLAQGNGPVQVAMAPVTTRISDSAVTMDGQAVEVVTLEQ
Myc proto-oncogene protein (Homo sapiens), sequence (P01106 whole entry, looked up): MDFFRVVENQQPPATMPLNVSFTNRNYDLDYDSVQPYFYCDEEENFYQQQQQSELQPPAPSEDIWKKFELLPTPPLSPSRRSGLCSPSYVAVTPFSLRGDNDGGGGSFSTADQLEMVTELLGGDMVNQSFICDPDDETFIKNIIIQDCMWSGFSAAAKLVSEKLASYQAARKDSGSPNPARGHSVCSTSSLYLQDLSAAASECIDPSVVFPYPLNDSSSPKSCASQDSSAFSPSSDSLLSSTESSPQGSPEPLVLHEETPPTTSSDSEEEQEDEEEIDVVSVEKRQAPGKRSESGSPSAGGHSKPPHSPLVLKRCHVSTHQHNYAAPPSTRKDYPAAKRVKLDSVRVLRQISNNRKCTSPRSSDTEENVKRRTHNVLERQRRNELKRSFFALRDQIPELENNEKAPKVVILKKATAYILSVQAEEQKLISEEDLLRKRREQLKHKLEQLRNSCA
Cellular tumor antigen p53 (Homo sapiens), sequence (P04637 whole entry, looked up): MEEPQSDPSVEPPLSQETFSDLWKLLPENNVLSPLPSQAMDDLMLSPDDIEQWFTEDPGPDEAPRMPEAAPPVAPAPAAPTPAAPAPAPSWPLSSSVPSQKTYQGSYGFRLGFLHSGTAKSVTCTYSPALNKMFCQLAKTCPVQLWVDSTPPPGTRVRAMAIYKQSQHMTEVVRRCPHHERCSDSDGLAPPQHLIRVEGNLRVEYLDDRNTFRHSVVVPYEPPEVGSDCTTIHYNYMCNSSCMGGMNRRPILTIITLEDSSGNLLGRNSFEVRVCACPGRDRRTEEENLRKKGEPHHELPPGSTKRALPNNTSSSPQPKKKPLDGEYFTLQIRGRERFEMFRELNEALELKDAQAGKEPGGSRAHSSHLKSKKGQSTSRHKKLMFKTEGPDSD

COC(=O)c1ccc(CNS(C)(=O)=O)cc1S(=O)(=O)NC(=O)Nc1nc(OC)cc(OC)n1
outcome [1]: inactive
outcome [2]: inactive
outcome [3]: inactive
outcome [4]: inactive
outcome [5]: inactive
outcome [6]: inactive
outcome [7]: inactive
outcome [8]: inactive
outcome [9]: inactive

c1ccc(Nc2ccccc2)cc1
outcome [1]: inactive
outcome [2]: inactive
outcome [3]: inactive
outcome [4]: inactive
AC50 [5]: 123 µM (active) and 30.4 µM (active)
AC50 [6]: 50 µM (active)
outcome [6]: inactive
outcome [8]: inactive
outcome [9]: inactive

O=C(c1ccc(O)cc1O)c1ccc(O)cc1O
AC50 [1]: 46.5 µM (active)
outcome [1]: inactive
outcome [2]: inactive
outcome [3]: inactive
outcome [4]: inactive
outcome [5]: inactive
outcome [6]: inactive
AC50 [8]: 29.2 µM (active)
outcome [9]: inactive

CCCCOCCOCCOCc1cc2c(cc1CCC)OCO2
outcome [1]: inactive
outcome [2]: inactive
outcome [3]: inactive
outcome [4]: inactive
AC50 [5]: 7.81 µM (active)
outcome [6]: inactive
outcome [8]: inactive
outcome [9]: inactive

N#CSCSc1nc2ccccc2s1
AC50 [1]: 16.7 µM (active)
outcome [1]: inactive
AC50 [2]: 15.4 µM (active) and 358 nM (active)
outcome [3]: inactive
AC50 [4]: 3.07 µM (active)
outcome [4]: inactive
AC50 [5]: 2.89 µM (active)
outcome [5]: inactive
AC50 [8]: 3.33 µM (active) and 5.66 µM (active)
AC50 [9]: 2.04 µM (active) and 6.26 µM (active)

CC(C)CCCCCCc1ccc(O)cc1
AC50 [1]: 15.7 µM (active)
outcome [1]: inactive
outcome [10]: inactive
AC50 [2]: 15.8 µM (active)
outcome [2]: inactive
AC50 [3]: 15.4 µM (active)
outcome [3]: inactive
AC50 [4]: 11.1 µM (active)
outcome [4]: inactive
AC50 [5]: 8.96 µM (active) and 11.1 µM (active) and 9.16 µM (active)
outcome [5]: inactive
AC50 [8]: 9.54 µM (active)
AC50 [9]: 9.68 µM (active)

CCC(C)OC(=O)N1CCCCC1CCO (centres undefined)
outcome [1]: inactive
outcome [2]: inactive
outcome [3]: inactive
outcome [4]: inactive
AC50 [5]: 44.4 µM (active)
outcome [5]: inactive
outcome [8]: inactive
outcome [9]: inactive

COC(=O)c1cccc(C)c1S(=O)(=O)NC(=O)Nc1nc(OCC(F)(F)F)nc(N(C)C)n1
outcome [1]: inactive
outcome [2]: inactive
outcome [3]: inactive
outcome [4]: inactive
AC50 [5]: 30.9 µM (active)
outcome [7]: inactive
outcome [8]: inactive
outcome [9]: inactive

CCNc1nc(N)nc(Cl)n1
outcome [1]: inactive
outcome [2]: inactive
outcome [3]: inactive
outcome [4]: inactive
outcome [5]: inactive
outcome [6]: inactive
outcome [7]: inactive
outcome [8]: inactive
outcome [9]: inactive

O=C(c1ccccc1)C1CCCCC1
outcome [1]: inactive
outcome [2]: inactive
outcome [3]: inactive
outcome [4]: inactive
outcome [5]: inactive
outcome [7]: inactive
outcome [8]: inactive
outcome [9]: inactive

COc1nc(C)nc(NC(=O)NS(=O)(=O)c2ccccc2OCCCl)n1
outcome [1]: inactive
outcome [2]: inactive
outcome [3]: inactive
outcome [4]: inactive
AC50 [5]: 6.85 µM (active)
outcome [5]: inactive
outcome [6]: inactive
outcome [8]: inactive
outcome [9]: inactive

CCCOC(=O)c1ccc(C(=O)OCCC)nc1
outcome [1]: inactive
outcome [2]: inactive
outcome [3]: inactive
outcome [4]: inactive
outcome [5]: inactive
outcome [8]: inactive
outcome [9]: inactive

CCCCOC(=O)[C@@H](C)Oc1ccc(Oc2ccc(C(F)(F)F)cn2)cc1
outcome [1]: inactive
outcome [2]: inactive
outcome [3]: inactive
outcome [4]: inactive
outcome [5]: inactive
outcome [6]: inactive
outcome [7]: inactive
outcome [8]: inactive
outcome [9]: inactive

O=C(Nc1ccc([N+](=O)[O-])cc1Cl)c1cc(Cl)ccc1O
outcome [1]: inactive
outcome [2]: inactive
outcome [3]: inactive
AC50 [4]: 1.17 µM (active)
AC50 [5]: 0.544 µM (active)
outcome [8]: inactive
AC50 [9]: 0.145 µM (active)

CCSC(=O)N(CC(C)C)CC(C)C
outcome [1]: inactive
outcome [2]: inactive
outcome [3]: inactive
outcome [4]: inactive
outcome [5]: inactive
outcome [8]: inactive
outcome [9]: inactive

O=C(O)C1(C(=O)Nc2ccc(Cl)cc2Cl)CC1
outcome [1]: inactive
outcome [2]: inactive
outcome [3]: inactive
outcome [4]: inactive
AC50 [5]: 30.4 µM (active)
outcome [6]: inactive
outcome [8]: inactive
outcome [9]: inactive

COC(=O)c1ccccc1S(=O)(=O)NC(=O)Nc1nc(OC(F)F)cc(OC(F)F)n1
outcome [1]: inactive
outcome [2]: inactive
outcome [3]: inactive
outcome [4]: inactive
outcome [5]: inactive
outcome [6]: inactive
outcome [8]: inactive
outcome [9]: inactive

CCOC(=O)[C@H](C)Oc1ccc(Oc2nc3ccc(Cl)cc3o2)cc1
outcome [1]: inactive
outcome [2]: inactive
outcome [3]: inactive
outcome [4]: inactive
AC50 [5]: 50 µM (active)
outcome [7]: inactive
outcome [8]: inactive
outcome [9]: inactive

CC(C)(c1ccc(O)cc1)c1ccc(O)cc1
AC50 [1]: 62.2 µM (active)
outcome [1]: inactive
AC50 [2]: 44.2 µM (active) and 37.8 µM (active)
outcome [2]: inactive
AC50 [3]: 2.29 µM (active)
outcome [3]: inactive
AC50 [4]: 56.9 µM (active)
outcome [4]: inactive
outcome [5]: inactive
outcome [8]: inactive
outcome [9]: inactive

CCC(O)=C1C(=O)CC(C(=O)O)CC1=O (centres undefined)
outcome [1]: inactive
outcome [2]: inactive
outcome [3]: inactive
outcome [4]: inactive
AC50 [5]: 35.6 µM (active)
outcome [6]: inactive
outcome [7]: inactive
outcome [8]: inactive
outcome [9]: inactive

C[C@]12C[C@H](O)[C@H]3[C@@H](CCC4=CC(=O)CC[C@@]43C)[C@@H]1CC[C@@H]2C(=O)CO
outcome [1]: inactive
outcome [2]: inactive
outcome [3]: inactive
outcome [4]: inactive
outcome [5]: inactive
outcome [7]: inactive
outcome [8]: inactive
outcome [9]: inactive

CCOC(=O)NCCOc1ccc(Oc2ccccc2)cc1
outcome [1]: inactive
outcome [2]: inactive
outcome [3]: inactive
outcome [4]: inactive
AC50 [5]: 13.1 µM (active)
AC50 [6]: 14 µM (active)
outcome [8]: inactive
AC50 [9]: 30.4 µM (active)

c1ccc2[nH]c(-c3cscn3)nc2c1
outcome [1]: inactive
outcome [2]: inactive
outcome [3]: inactive
outcome [4]: inactive
AC50 [5]: 149 µM (active)
outcome [5]: inactive
outcome [8]: inactive
outcome [9]: inactive

C#C[C@]1(O)CC[C@H]2[C@@H]3CCC4=CC(=O)CC[C@@H]4[C@H]3CC[C@@]21CC
outcome [1]: inactive
outcome [2]: inactive
outcome [3]: inactive
outcome [4]: inactive
AC50 [5]: 52.1 µM (active)
outcome [5]: inactive
outcome [6]: inactive
outcome [8]: inactive
outcome [9]: inactive

COC(=O)c1ccccc1C(=O)O
outcome [1]: inactive
outcome [2]: inactive
outcome [3]: inactive
outcome [4]: inactive
outcome [5]: inactive
outcome [6]: inactive
outcome [7]: inactive
outcome [8]: inactive
outcome [9]: inactive

CCN(Cc1c(F)cccc1Cl)c1c([N+](=O)[O-])cc(C(F)(F)F)cc1[N+](=O)[O-]
outcome [1]: inactive
outcome [2]: inactive
outcome [3]: inactive
outcome [4]: inactive
AC50 [5]: 4.28 µM (active)
outcome [6]: inactive
outcome [8]: inactive
AC50 [9]: 12 µM (active)
